Test [1] is described as follows: NCI Yeast Anticancer Drug Screen. Data for the rad50 strain (AID 155).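 Note: 0% = growth of vehicle-only cultures of the same strain.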 The following applies: S. cerevisiae rad50 strain growth inhibition; at 50.0 µM; active compounds read high. The method, boiled down: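 Growth of the mutant yeast was measured after compound exposure and referenced to vehicle-treated cultures.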
Test [2] can be described thus: NCI Yeast Anticancer Drug Screen. Data for the mec2-1 strain (AID 157). The following applies: S. cerevisiae mec2-1 strain, at 50.0 µM, active compounds read high. The method, boiled down: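 Readout is yeast growth inhibition, normalised to vehicle-treated controls, in the mec2-1 strain exposed to compound.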
The nature of test [3]: NCI Yeast Anticancer Drug Screen. Data for the sgs1 mgt1 strain (AID 161).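 Note: 0% = growth of cultures given vehicle only.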 The settings on record: S. cerevisiae sgs1 mgt1 strain, at 50.0 µM, active compounds read high. The method in brief:
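Compounds are added to genetically altered yeast, and growth is compared with cultures given vehicle alone to give percent inhibition.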

Test [4] in a line: NCI Yeast Anticancer Drug Screen. Data for the cln2 rad14 strain (AID 165).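 Note: 0% = growth equal to vehicle treated cultures.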 The settings on record: S. cerevisiae cln2 rad14 strain, at 50.0 µM, active compounds read high. The method, boiled down: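 Relative to vehicle controls, growth inhibition of compound-treated cln2 rad14 yeast was recorded.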
Test [5] in a line: NCI Yeast Anticancer Drug Screen. Data for the bub3 strain (AID 167). The settings on record: S. cerevisiae bub3 mutant strain, at 50.0 µM, active compounds read high. The method, boiled down: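 Whole-cell yeast assay. The mutant strain was incubated with compounds, and growth inhibition was determined by comparison with vehicle-treated cells.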
The nature of test [6]: NCI Yeast Anticancer Drug Screen. Data for the mlh1 rad18 strain (AID 175). The settings on record: S. cerevisiae mlh1 rad18 strain growth inhibition; at 50.0 µM; active compounds read high. The method, boiled down:
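Test agents were incubated with a yeast strain of defined genotype (DNA damage repair defect). Inhibition of growth was derived by comparison with vehicle-exposed cultures.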

SMILES strings stand for the structures. About 79,000 compounds went through this panel and 15% of them were active in at least one assay; those are over-represented in the sample as a whole. A number with no mark means an inactive call. Calls of active or inactive are those of the source. Cut-off read from the data, not from the text of the source: active = growth inhibition above about 70%; inactive = the rest. Where a SMILES comes first, the peptide text is derived from it. [ ]: non-standard residue; d: D form. The star is where a group is joined. Ac5c = NC1(C(=O)O)CCCC1; Cbz = O=C(OCc1ccccc1)*; Boc = CC(C)(C)OC(=O)*; tBu = CC(C)(C)*

With `COC(=O)C1(NC(=O)C(Cc2ccccc2)NC(=O)C(NC(=O)C(CCCCNC(=O)OC(C)(C)C)NC(=O)C(Cc2c[nH]c3ccccc23)NC(=O)C(Cc2ccccc2)NC(=O)OCc2ccccc2)C(C)OC(C)(C)C)CCCC1` (centres undefined) (Cbz-FWK(Boc)T(tBu)F[Ac5c]-OMe; configuration not given here), the growth inhibition in test [1] is -11.9%; in test [2] it was -1.85%; in test [3], -26.6%; in test [4] it was 6.9%; in test [5], -11.4%; in test [6], -12.7%.
For the compound `CC1=C(CCC(C)CO)O[C@H]2C[C@H]3[C@@H]4CC[C@H]5C[C@@H](O)CC[C@]5(C)[C@H]4CC(=O)[C@]3(C)[C@@H]12` (some centres undefined), the growth inhibition was 64.3% in test [1]; 28.6% in test [2]; 84% (active) in test [3]; 38.4% in test [4]; 67.3% in test [5]; 70.8% (active) in test [6].
`CCCCCCCCCCCCCCCCS(=O)(=O)N/N=C/c1ccc(N(C)C)cc1`: the growth inhibition in test [1] is 26.1%; in test [2], 13.3%; in test [3], 17.1%; in test [4] it was 12.3%; in test [5], 1.95%; in test [6], 13.7%.
As to `O=S(=O)(c1ccccc1)N1CCC1c1ccccc1` (centres undefined), the growth inhibition in test [1] was -11.3%; in test [2], -3.9%; in test [3], -8.8%; in test [4], 21.9%; in test [5] it was 9.3%; in test [6], 0.8%.
As for `Cc1cccc(C)c1NC(=S)NC1CC(C)CC(C)(C)C1` (centres undefined), the growth inhibition in test [1] was 41.2%; in test [2], 50.5%; in test [3], 76.7% (active); in test [4], 57.9%; in test [5], 63%; in test [6], 50.3%.
Turning to `CCC1=C/C(=N/O)C(C)=CC1(C)C(Cl)(Cl)Cl` (centres undefined), the growth inhibition in test [1] is 25.7%; in test [2] it was 7.65%; in test [3] it was 10%; in test [4], 17.2%; in test [5], 17.9%; in test [6], 48.5%.
Turning to `CCCCCCCCCCCCCCCC(=O)OCC1OC(OC2(COC(=O)CCCCCCCCCCCCCCC)OC(COC(=O)CCCCCCCCCCCCCCC)C(OC(=O)CCCCCCCCCCCCCCC)C2OC(=O)CCCCCCCCCCCCCCC)C(OC(=O)CCCCCCCCCCCCCCC)C(OC(=O)CCCCCCCCCCCCCCC)C1OC(=O)CCCCCCCCCCCCCCC` (centres undefined), the growth inhibition was -6.25% in test [1]; -26% in test [2]; -34.1% in test [3]; -14.7% in test [4]; -13.9% in test [5]; -6% in test [6].
As for `OCCN(/N=C\c1ccc2ccccc2c1)C1=NCCN1`, the growth inhibition in test [1] is 15.3%; in test [2] it was 6.25%; in test [3], -22.1%; in test [4], -28.2%; in test [5], -2.5%; in test [6], 5.2%.
Turning to `Cc1nc(N)nc2c1CCC(=O)N2`, the growth inhibition in test [1] was 11.7%; in test [2], 7.6%; in test [3], -3.1%; in test [4] it was -37.6%; in test [5], 0.65%; in test [6] it was 1.7%.
For the compound `O=c1c2c(nc3n1CCC3)OC(c1ccccc1)C2` (centres undefined), the growth inhibition is 0.4% in test [1]; 4.3% in test [2]; -5.9% in test [3]; -44.8% in test [4]; -2.95% in test [5]; 12.6% in test [6].
Regarding `Nc1ccc(S(=O)(=O)NNc2nc(N3CCCCC3)nc(N3CCCCC3)n2)cc1`, the growth inhibition is -1.3% in test [1]; 1.95% in test [2]; 10.2% in test [3]; 7.9% in test [4]; -11.7% in test [5]; -5% in test [6].
Consider `NC(=O)NNc1ccccc1`, for which the growth inhibition in test [1] is 3.6%; in test [2], 6.2%; in test [3] it was -1.85%; in test [4], -16.4%; in test [5], -7.2%; in test [6] it was -29.2%.
On to `Cc1ccc(S(=O)(=O)N/N=C2/CC3CCC4CC2CC34)cc1` (centres undefined), for which the growth inhibition is -51% in test [1]; -0.6% in test [2]; -35.2% in test [3]; -25% in test [4]; 12.9% in test [5]; -10.1% in test [6].
In the case of `Cc1ccc(C(=Nc2ccccc2)N=S(c2ccccc2)c2ccccc2)cc1`, the growth inhibition is -2.2% in test [1]; 5.6% in test [2]; -19% in test [3]; -16.1% in test [4]; 2.55% in test [5]; -30.6% in test [6].
Consider `CNc1ccc(/C=C/c2ccnc3ccccc23)cc1`, for which the growth inhibition in test [1] is 31.2%; in test [2], 46.2%; in test [3] it was 68.3%; in test [4], 27.6%; in test [5], 42.1%; in test [6], 49.8%.
Take `CC(C)(CO)C(Cl)C(=O)NCCC(=O)O` (centres undefined): the growth inhibition in test [1] is -6.05%; in test [2], -14.9%; in test [3] it was -13%; in test [4], -2%; in test [5] it was 15.7%; in test [6], -13.4%.
Turning to `CC(=O)C1C(=O)C(=O)N(c2ccccc2C(C)C)C1=O` (centres undefined), the growth inhibition is 19% in test [1]; 6.55% in test [2]; 11.9% in test [3]; 21.4% in test [4]; 11.9% in test [5]; 29.5% in test [6].
For the compound `CC(C)(O)c1cc(F)ccc1N`, the growth inhibition is -0.75% in test [1]; 11.3% in test [2]; -1.3% in test [3]; 15.3% in test [4]; 29.6% in test [5]; 8.3% in test [6].
Consider `C/C=C\CCCCCCCCCCCCCCCC`, for which the growth inhibition is -1.15% in test [1]; -12.1% in test [2]; -0.6% in test [3]; 13.4% in test [4]; -6.9% in test [5]; 16.8% in test [6].

Source of the values: PubChem BioAssay (NCI).
